# Data as given in ChEMBL document CHEMBL3988442, “University of Dundee, Small-Polar-MMV Screening Library” (2021).
# Screen size: about 69,000 compounds; about 1,000 (1.4%) showed an effect of 50% or more. Many of the other results were omitted from the sample, so strong results are more common in it than they were.
# Test system: Leishmania donovani
# Test: Leishmania intramacrophage assay
# Format: functional, organism-based
# Set-up: scale not given: in the data most compounds retested in dose-response had high values
structure (smiles),measurement,setting,value
O=C(NCCNc1ncccn1)N1CCCC1c1ccc(F)cc1 (stereo not drawn),Percent Effect,"30.3 µM, […]",15.04%
Cc1nc(CN2CCc3ncnc(-c4ccncc4)c3CC2)cs1.O=C(O)C(F)(F)F.O=C(O)C(F)(F)F,Percent Effect,"30.3 µM, […]",3.502%
CC(C)c1nc(C(=O)N2C[C@H]3CC[C@@H]2CN(C2CCOCC2)C3)cs1,Percent Effect,"30.3 µM, […]",12.76%
CCc1cc(N2CCC(NCCc3ccc(C)o3)CC2)nc(C)n1,Percent Effect,"30.3 µM, […]",9.521%
CCCOC(C)C(=O)NCc1cc2n(n1)CCCN(C1CCCCC1)C2 (stereo not drawn),Percent Effect,"30.3 µM, […]",20.03%
Cc1cnn(CCNCC(O)c2ccc(F)c(F)c2)c1 (stereo not drawn),Percent Effect,"30.3 µM, […]",-10.99%
CSCC[C@H](N)c1nnc(SCc2cc(C)ccc2C)o1.Cl,Percent Effect,"30.3 µM, […]",51.5%
CC(C)CN1CCC2(CCN(Cc3nccs3)CC2)C1=O.O=C(O)C(F)(F)F,Percent Effect,"30.3 µM, […]",12.73%
Cc1cc2nc(C(C)C)cc(N3CCC(O)CC3)n2n1,Percent Effect,"30.3 µM, […]",27.64%
COc1ccc(C)cc1NC(=O)Nc1cnc(N2CCOCC2)nc1,Percent Effect,"30.3 µM, […]",-26.13%
CCCC(C#N)NC(=O)Cc1csc(CC)n1 (stereo not drawn),Percent Effect,"30.3 µM, […]",15.43%
COc1ccc(CN2C[C@@H](CN(C)C)[C@@H](CO)C2)c(Cl)c1OC,Percent Effect,"30.3 µM, […]",52.59%
CCO[C@H]1CO[C@@]2(CCCN(Cc3nc(C)cs3)C2)C1.O=C(O)C(F)(F)F,Percent Effect,"30 µM, 30.03 µM",20.53%
CS(=O)(=O)N1CCC2(CC1)CC(NCc1ccco1)c1ccccc12.O=C(O)C(F)(F)F (stereo not drawn),Percent Effect,"30.3 µM, […]",16.74%
Cc1ccc(OC2(C(=O)O)CCN(C(=O)c3cccc(F)c3)CC2)cn1,Percent Effect,"30.3 µM, […]",-5.312%
Cc1ncc(CN(C)C2CCCN(CCc3ccccc3)C2)n1C (stereo not drawn),Percent Effect,"30.3 µM, […]",22.06%
NCCc1n[nH]c(=O)n1-c1cccc(Cl)c1Cl,Percent Effect,"30.3 µM, […]",4.495%
Cc1cc2nc(C(C)C)cc(N3CCC(Oc4ncccn4)CC3)n2n1,Percent Effect,"30.3 µM, […]",83.06%
CN(Cc1ccccn1)C(=O)[C@H]1CO[C@H]2CCN(CC3CC3)C[C@H]2C1.O=C(O)C(F)(F)F.O=C(O)C(F)(F)F,Percent Effect,"30.3 µM, […]",67.47%
Cc1noc(C)c1CN(C)Cn1c(=O)n(C)c2ccccc21,Percent Effect,"30.3 µM, […]",5.674%
O=C(O)C(F)(F)F.O=C(O)C(F)(F)F.c1ccc(O[C@H]2CO[C@@]3(CCN(Cc4ccc5c(c4)OCO5)C3)C2)nc1,Percent Effect,"30.3 µM, […]",57%
C/N=C1/c2cc3cc(OC)ccc3n2CCN1Cc1ccccc1.Cl,Percent Effect,"30.3 µM, […]",64.09%
CCc1nc(NC2CC(=O)N(CC3CCCCC3)C2)ncc1C (stereo not drawn),Percent Effect,"30.3 µM, […]",15.64%
CCc1nccn1-c1cccc(C2CCCN2)n1.Cl.Cl (stereo not drawn),Percent Effect,"30.3 µM, […]",6.16%
CC(C#N)CNC(=O)Nc1ccc(Br)cc1 (stereo not drawn),Percent Effect,"30.3 µM, […]",6.996%
CCOc1cc(-c2cc(=O)n3c(n2)CCCCC3)ccc1O,Percent Effect,"30.3 µM, […]",-28.99%
CNC(=O)[C@@]12CCO[C@@H]1CCN(S(=O)(=O)c1cccnc1)C2.O=C(O)C(F)(F)F,Percent Effect,"30 µM, 30.03 µM",-13.7%
Cc1ncccc1Oc1cncc(C2CCCN2Cc2cncn2C)n1 (stereo not drawn),Percent Effect,"30.3 µM, […]",19.44%
Cc1nc(-c2cccc(N3CCC(N[C@@H]4CCOC4)CC3)c2)cs1,Percent Effect,"30.3 µM, […]",-5.486%
COc1cc2nc(NCc3scnc3C)nc(N)c2cc1OC,Percent Effect,"30.3 µM, […]",62.63%
CNC(=O)N1C[C@H]2N(c3ncccn3)CCC[C@@]2(C(=O)NCC2CC2)C1,Percent Effect,"30.3 µM, […]",18.69%
Cc1cc(C)cc(OCn2ccc(C(=O)O)n2)c1,Percent Effect,"30.3 µM, […]",36.81%
COCc1noc(CNc2nc(C3CCCC3)nc3c2CCNCC3)n1,Percent Effect,"30.3 µM, […]",8.376%
Cc1cccc(CN2CCc3ncnc(N4CCN(C)CC4)c3CC2)n1.O=C(O)C(F)(F)F.O=C(O)C(F)(F)F,Percent Effect,"30.3 µM, […]",55.42%
CCCc1cc(NCCCC2CCOC2)n2nccc2n1 (stereo not drawn),Percent Effect,"30.3 µM, […]",32.07%
CCN(CC)C(=O)c1nnn(Cc2ccccc2)c1OC,Percent Effect,"30 µM, 30.03 µM",-25.11%
Cc1nc(N2C[C@@H](CN3CCCN(C)CC3)[C@@H](CO)C2)c2ccsc2n1,Percent Effect,"30.3 µM, […]",-13.66%
O=C(Nc1cccc(N2CCN(CC3CC3)CC2)c1)N1CCCC1,Percent Effect,"30.3 µM, […]",55.96%
CN1CCN(c2ncc3c(=O)n(-c4cccc(F)c4)c(=O)[nH]c3n2)CC1,Percent Effect,"30 µM, 30.03 µM",19.86%
Cc1noc(C)c1CN1CCOCC12CCN(c1ncccn1)CC2.O=C(O)C(F)(F)F,Percent Effect,"30.3 µM, […]",49.21%
Cc1csc(NC(=O)c2cnc(C3CCCN3)cn2)n1.Cl (stereo not drawn),Percent Effect,"30.3 µM, […]",7.514%
CCC(C)NC(=O)Cc1c(C)nc2c(c1C)c(=O)[nH]n2C (stereo not drawn),Percent Effect,"30 µM, 30.03 µM",-5.579%
COc1cc(C(=O)N2CCCC(CNS(C)(=O)=O)C2)cc(OC)c1C (stereo not drawn),Percent Effect,"30 µM, 30.03 µM",16.86%
CN(C)CC1CN(Cc2ccc(F)cc2)Cc2nccn2C1.O=C(O)C(F)(F)F.O=C(O)C(F)(F)F (stereo not drawn),Percent Effect,"30.3 µM, […]",6.472%
COC(=O)C(O)C1CCN(CCc2ccncc2)CC1 (stereo not drawn),Percent Effect,"30.3 µM, […]",9.422%
Cc1ccc(CNC2CCN(CCc3ccncc3)CC2)cc1C,Percent Effect,"30 µM, 30.03 µM",92.66%
CSc1ccc(CNC2CCN(CCc3ccncc3)CC2)cc1,Percent Effect,"30.3 µM, […]",85.89%
COc1ccc(CNC2CCN(CCc3ccncc3)CC2)cc1O,Percent Effect,"30 µM, 30.03 µM",9.899%
c1cc(CCN2CCC(NCc3ccsc3)CC2)ccn1,Percent Effect,"30.3 µM, […]",31.06%
N#Cc1ccc(CNC2CCN(CCc3ccncc3)CC2)cc1,Percent Effect,"30.3 µM, […]",19.38%
Cc1ccc(CNC2CCN(CCc3ccncc3)CC2)s1,Percent Effect,"30 µM, 30.03 µM",45.1%
Cc1cccc(CNC2CCN(CCc3ccncc3)CC2)c1C,Percent Effect,"30.3 µM, […]",74.34%
Clc1cccc(CNC2CCN(CCc3ccncc3)CC2)c1,Percent Effect,"30.3 µM, […]",59.66%
CC(NC1CCN(CCc2ccncc2)CC1)c1cnn(C(C)C)c1 (stereo not drawn),Percent Effect,"30.3 µM, […]",6.548%
Oc1cccc(CNC2CCN(CCc3ccncc3)CC2)c1,Percent Effect,"30.3 µM, […]",7.34%
CCCN1CCC(NCc2ccncc2)CC1,Percent Effect,"30.3 µM, […]",-7.602%
CC1(c2ccccc2)CCC(=O)N(CCN2CCCOC2=O)C1 (stereo not drawn),Percent Effect,"30.3 µM, […]",-24.18%
CN(C)C(=O)CN1CCN(C(=O)c2cnn(-c3ccccc3Cl)c2)CC1,Percent Effect,30 µM,13.32%
CC(C)Cc1ccc(S(=O)(=O)Nc2ccc(=O)n(C)c2)cc1,Percent Effect,"30 µM, 30.03 µM",40.75%
CCOCCN1CCN(c2ccc(C#N)cn2)CC1CC (stereo not drawn),Percent Effect,"30.3 µM, […]",26.65%
COCCN1CCC(NCc2ccc(Cl)cc2)C1 (stereo not drawn),Percent Effect,30 µM,10.13%
Fc1ccc(CNC2CCN(CCc3ccncc3)CC2)cc1F,Percent Effect,"30.3 µM, […]",73.28%
CC(CNC1CCN(Cc2ccncc2)CC1)c1ccc(F)cc1F (stereo not drawn),Percent Effect,"30.3 µM, […]",10.91%
Cc1cc(C(=O)N2CCCC2c2nnc3n2CCCCC3)on1 (stereo not drawn),Percent Effect,"30.3 µM, […]",34.8%
COc1ccc(N(c2ccccc2)c2ccc(C(=O)O)s2)cc1,Percent Effect,"30.3 µM, […]",6.692%
Cn1ccnc1C(=O)NC[C@@H]1OC[C@H]2CN(CC3CC3)CC[C@H]21.O=C(O)C(F)(F)F,Percent Effect,"30.3 µM, […]",33.21%
CC(O)CN1CCN(C(=O)c2ccc3c(c2)COC3)CC1 (stereo not drawn),Percent Effect,"30 µM, 30.03 µM",9.428%
CC(=O)N1CCCN(C2CCCCc3ccccc32)CC1 (stereo not drawn),Percent Effect,"30.3 µM, […]",18.35%
Cc1cc(N2CCC(N(C)C(=O)Nc3ccccc3)CC2)nc(C)n1,Percent Effect,"30 µM, 30.03 µM",11.78%
CCc1c(C)sc2c1c(N)nc(=O)n2CCCN(C)C,Percent Effect,"30.3 µM, […]",34.84%
CCc1c(-c2ccccc2)nc2c(c(C)c(C)n2CCN(C)C)c1N,Percent Effect,"30.3 µM, […]",100.7%
CCOc1ccccc1NC(=O)CN(C)Cc1ccccc1Cl,Percent Effect,"30.3 µM, […]",52.93%
CNS(=O)(=O)c1cccc(CNc2ccc(C(F)(F)F)nn2)c1,Percent Effect,"30 µM, 30.03 µM",12.97%
Cc1noc([C@@]23CCO[C@@H]2CCN(C(=O)C2CCOCC2)C3)n1,Percent Effect,"30 µM, 30.03 µM",-29.55%
O=C(CC1CC1)NCc1cn2c(n1)CN(C(=O)C1CCOCC1)CC2,Percent Effect,"30.3 µM, […]",-40.34%
CCOCCN1CCN(CC(=O)NC2(C#N)CCCC2)CC1CC (stereo not drawn),Percent Effect,"30.3 µM, […]",4.261%
Cc1cc(CC(C)Nc2ncnc3cccc(F)c23)[nH]n1 (stereo not drawn),Percent Effect,"30.3 µM, […]",6.483%
Cc1cc(C)cc(C(=O)NCCS(=O)(=O)N2CCSCC2)c1,Percent Effect,"30.3 µM, […]",-32.85%
Cn1cc(CN2CCC[C@]3(C[C@H](Oc4ncccc4F)CO3)C2)cn1.O=C(O)C(F)(F)F.O=C(O)C(F)(F)F,Percent Effect,"30.3 µM, […]",42.35%
COC(=O)C(C)N1CCCc2cc(OC)ccc2C1 (stereo not drawn),Percent Effect,"30.3 µM, […]",8.236%
COC(=O)NCC(=O)N(C)CC1Cc2ccccc2CN1C (stereo not drawn),Percent Effect,"30.3 µM, […]",52.66%
Cc1cc2nc(C(C)C)cc(N3CCC(N(C)C)C3)n2n1 (stereo not drawn),Percent Effect,"30.3 µM, […]",15.59%
Cc1csc(N2CCN(Cc3cscn3)CC2C)n1 (stereo not drawn),Percent Effect,"30.3 µM, […]",-18.36%
O=C(c1ccc(O)c(Cl)c1)N1C[C@@H](CN2CCCCCC2)[C@@H](CO)C1,Percent Effect,"30.3 µM, […]",-29.45%
COc1cccc(Nc2nc(N3CCCC3)nc3c2CNCC3)c1.Cl,Percent Effect,"30.3 µM, […]",98.87%
CN1CCN(c2nsc(-c3cccnc3)c2C#N)CC1,Percent Effect,"30.3 µM, […]",11.24%
CO[C@@H]1CO[C@@]2(CCCN(Cc3nc(C)cs3)C2)C1.O=C(O)C(F)(F)F,Percent Effect,"30.3 µM, […]",100.6%
N#Cc1cnc2cc(F)cc(F)c2c1NC1CCN(CC(N)=O)CC1,Percent Effect,"30.3 µM, […]",21.49%
Cc1nc2c(NCC(C)N(C)c3ccccc3)ncnc2o1 (stereo not drawn),Percent Effect,"30.3 µM, […]",33.01%
Cc1cc(N2CCC(O)CC2)nc(C)n1,Percent Effect,"30.3 µM, […]",1.581%
O=C(N1CCOCC1)N1CCc2ncnc(NC3CCC3)c2CC1.O=C(O)C(F)(F)F,Percent Effect,"30.3 µM, […]",14.85%
Cc1nc2c(c(NCC(O)C(F)(F)F)n1)CCNCC2 (stereo not drawn),Percent Effect,"30.3 µM, […]",-15.94%
CCc1nccn1CCNC1CCN(c2nc3ccc(Cl)cc3s2)CC1,Percent Effect,"30.3 µM, […]",98.8%
CCC(CNc1ncnc2oc(C)nc12)Cc1ccccc1 (stereo not drawn),Percent Effect,"30.3 µM, […]",45.54%
COc1ccc(C2CCCN2C(=O)c2ccc(=O)n(C)c2)cc1OC (stereo not drawn),Percent Effect,"30.3 µM, […]",-9.758%
CCCc1cc(CNC2CCN(c3nc4ccccc4s3)CC2)on1,Percent Effect,"30.3 µM, […]",35.92%
Cc1cccc(NC(=O)CNC(=O)c2ccccc2F)c1,Percent Effect,"30.3 µM, […]",-11.93%
CCn1ccnc1CN(C)c1nc(-c2ccc(Cl)cc2)nc2c1CNC2,Percent Effect,"30.3 µM, […]",20.89%
